Inconclusive results are not listed. Values without a mark were called inactive. Activity calls are given as the source filed them. Calls follow the shape of the full dose curve.

The nature of the test: qHTS for Inhibitors of the Functional Ribonucleoprotein Complex (vRNP) of Lymphocytic Choriomeningitis Arenaviruses (LCMV): LCMV Confirmatory Screen - GLuc reporter signal. As to conditions: LCMV minigenome vRNP, Gaussia luciferase reporter; series mostly up to 53.9 µM; activity change, negative = inhibition: at the top concentration. For orientation: Quantitative high-throughput screening tests each substance at several concentrations.
`CC(C)(C)C1CCC(CC2=C(O)c3ccccc3C(=O)C2=O)CC1` (stereo unspecified): the Potency was 6.11 µM (active).
For `CC[C@@H](C(=O)O)[C@@H]1O[C@@H]([C@@H](C)[C@H](O)[C@H](C)C(=O)[C@H](CC)[C@H]2O[C@]3(C=C[C@@H](O)[C@]4(CC[C@@](C)([C@H]5CC[C@](O)(CC)[C@H](C)O5)O4)O3)[C@H](C)C[C@@H]2C)[C@@H](C)C[C@@H]1C`, the Potency is 0.0627 µM (active).
`Clc1nccc2c1ccc1ccccc12`: the “activity change, negative = inhibition” value is -21.7%.
The same measure, in the same setting: next, `CC(=O)OCC(=O)[C@@]12N=C(C)O[C@H]1C[C@H]1[C@@H]3CCC4=CC(=O)C=C[C@]4(C)[C@@H]3[C@@H](O)C[C@@]12C`: 34.7%.
In the case of `O=C1c2ccccc2-n2c1nc1ccccc1c2=O`, the Potency is 1.22 µM (active).
Turning to `CCc1cncnc1N1CCN(Cc2nc3ccc(C(F)(F)F)cc3[nH]2)CC1`, the Potency was 4.44 µM (active).
On to `CCn1c(-c2nonc2N)nc2cnc(Oc3cccc(NC(=O)c4ccc(OCCN5CCOCC5)cc4)c3)cc21`, for which the Potency was 4.32 µM (active).
On to `O=C(Nc1ccccc1)c1cc([N+](=O)[O-])ccc1Cl`, for which the Potency was 24.3 µM (active).
Take `Cc1ccc2c(c1)C1CN(C)CCC1N2` (stereo unspecified): the “activity change, negative = inhibition” value was -10.8% [at 19.4 µM].
`COC(=O)c1nc(Cl)c(Cl)nc1N`: the Potency was 1.72 µM (active).
In the case of `CC12C(=O)OC(=O)C1(C)C1CCC2O1` (stereo unspecified), the Potency was 9.68 µM (active).
As for `Cc1ccccc1-n1c(Cn2nc(-c3cccc(O)c3)c3c(N)ncnc32)nc2cccc(C)c2c1=O`, the Potency was 30.6 µM (active).
In the case of `CC1=C(C)C(=O)C(CCCCC#CCCCC#CCO)=C(C)C1=O`, the Potency is 19.3 µM (active).
Consider `CCCCCN=C(N)N/N=C/c1c[nH]c2ccc(OC)cc12`, for which the Potency was 9.68 µM (active).
In the case of `FC(F)(F)c1ccc(C=Cc2nc(COc3ccc(CCCCn4ccnn4)cc3)co2)cc1`, the Potency was 0.0153 µM (active).
On to `CCC[C@H](N[C@@H](C)C(=O)N1[C@@H]2CCCC[C@H]2C[C@H]1C(=O)O)C(=O)OCC`, for which the “activity change, negative = inhibition” value is -6.4%.
